# Tests used:
# Experiment in all cases: DAPPL (digital affinity profiling via proximity ligation, sequencing); 10 mM Tris-HCl pH 7.5, 50 mM NaCl, 1 mM DTT, 4% glycerol, room temperature, 30 min; GST-TFs on glutathione beads, 16-mer random dsDNA library, 0.1% formaldehyde crosslink after washing; high values mean tight binding
# Settings in all cases: protein: recombinant; tags: N-terminal GST; dsDNA, one strand shown
# FEV = target: T1, FEV (Homo sapiens, UniProt Q99581 1-238)
# T1 sequence: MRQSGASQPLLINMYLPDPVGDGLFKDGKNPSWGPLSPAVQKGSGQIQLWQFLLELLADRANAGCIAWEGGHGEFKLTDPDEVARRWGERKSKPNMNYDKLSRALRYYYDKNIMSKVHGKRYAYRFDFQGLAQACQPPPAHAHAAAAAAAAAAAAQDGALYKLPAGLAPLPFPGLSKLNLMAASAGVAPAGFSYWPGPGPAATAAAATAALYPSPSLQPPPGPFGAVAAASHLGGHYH
# Method in brief: (§1)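 Yeast served to express human transcription factors as GST fusions, which were then captured on glutathione beads and labelled with DNA barcodes. Pooled with a tag-only sample, they were incubated with 200 nmole of a 16-mer random double-stranded DNA library for 30 min at room temperature in Tris/NaCl/DTT/glycerol buffer, washed, crosslinked with 0.1% formaldehyde, ligated by proximity, amplified by PCR and sequenced. Dividing each hexamer's read frequency for a factor by its frequency for the tag-only sample gives the binding signal.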
# ETV5 = ETV5 (Homo sapiens, UniProt P41161 1-510)
# Method in brief: as §1
# SPIC = target: T2, SPIC (Homo sapiens, UniProt Q8N5J4 1-248)
# T2 sequence: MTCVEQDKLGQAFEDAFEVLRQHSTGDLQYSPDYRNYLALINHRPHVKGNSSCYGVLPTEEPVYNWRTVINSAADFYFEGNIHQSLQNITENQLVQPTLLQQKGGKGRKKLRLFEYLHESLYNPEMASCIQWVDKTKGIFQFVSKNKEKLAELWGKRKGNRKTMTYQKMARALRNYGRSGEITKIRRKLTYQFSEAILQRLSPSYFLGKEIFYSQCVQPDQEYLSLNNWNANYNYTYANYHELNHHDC
# Method in brief: as §1
# ELF4 = ELF4 (Homo sapiens, UniProt Q99607 1-663)
# Method in brief: as §1
# ELK4 = target: T3, ELK4 (Homo sapiens, UniProt P28324-2 1-405)
# T3 sequence: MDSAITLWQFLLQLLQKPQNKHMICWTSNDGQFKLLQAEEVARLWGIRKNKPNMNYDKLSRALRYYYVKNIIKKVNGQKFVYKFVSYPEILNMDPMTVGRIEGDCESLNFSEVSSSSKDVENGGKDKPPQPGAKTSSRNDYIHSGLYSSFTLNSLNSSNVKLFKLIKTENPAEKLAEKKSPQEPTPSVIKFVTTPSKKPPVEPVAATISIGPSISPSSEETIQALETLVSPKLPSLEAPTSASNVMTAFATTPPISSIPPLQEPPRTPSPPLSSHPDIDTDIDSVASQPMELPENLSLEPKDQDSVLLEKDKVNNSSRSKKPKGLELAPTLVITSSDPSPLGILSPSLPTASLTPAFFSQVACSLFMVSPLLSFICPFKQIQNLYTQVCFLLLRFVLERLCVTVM
# Method in brief: as §1
# ETV2 = target: T4, ETV2 (Homo sapiens, UniProt O00321 1-342)
# T4 sequence: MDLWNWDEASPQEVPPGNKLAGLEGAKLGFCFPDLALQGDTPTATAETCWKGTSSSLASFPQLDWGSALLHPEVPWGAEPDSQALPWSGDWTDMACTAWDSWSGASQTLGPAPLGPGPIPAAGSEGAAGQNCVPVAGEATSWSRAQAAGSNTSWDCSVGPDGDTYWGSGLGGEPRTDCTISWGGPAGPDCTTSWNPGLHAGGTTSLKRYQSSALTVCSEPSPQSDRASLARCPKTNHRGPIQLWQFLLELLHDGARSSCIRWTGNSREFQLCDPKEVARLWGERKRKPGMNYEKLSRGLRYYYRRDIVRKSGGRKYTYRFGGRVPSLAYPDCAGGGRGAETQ
# Method in brief: as §1
# ELF3 = target: T5, ELF3 (Homo sapiens, UniProt P78545 1-371)
# T5 sequence: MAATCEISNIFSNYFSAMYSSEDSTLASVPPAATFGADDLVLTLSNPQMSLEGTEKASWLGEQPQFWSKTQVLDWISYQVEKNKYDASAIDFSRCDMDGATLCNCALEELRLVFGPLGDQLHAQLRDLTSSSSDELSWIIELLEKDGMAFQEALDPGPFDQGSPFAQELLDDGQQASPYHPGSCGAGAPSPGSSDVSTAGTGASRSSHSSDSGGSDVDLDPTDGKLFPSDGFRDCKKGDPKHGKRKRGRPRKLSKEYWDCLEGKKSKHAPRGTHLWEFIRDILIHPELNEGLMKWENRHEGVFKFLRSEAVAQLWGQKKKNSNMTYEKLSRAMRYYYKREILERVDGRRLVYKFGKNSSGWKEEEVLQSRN
# Method in brief: as §1
# ETV1 = ETV1 (Homo sapiens, UniProt P50549 1-477)
# Method in brief: as §1
# ERF = target: T6, ERF (Homo sapiens, UniProt P50548 1-548)
# T6 sequence: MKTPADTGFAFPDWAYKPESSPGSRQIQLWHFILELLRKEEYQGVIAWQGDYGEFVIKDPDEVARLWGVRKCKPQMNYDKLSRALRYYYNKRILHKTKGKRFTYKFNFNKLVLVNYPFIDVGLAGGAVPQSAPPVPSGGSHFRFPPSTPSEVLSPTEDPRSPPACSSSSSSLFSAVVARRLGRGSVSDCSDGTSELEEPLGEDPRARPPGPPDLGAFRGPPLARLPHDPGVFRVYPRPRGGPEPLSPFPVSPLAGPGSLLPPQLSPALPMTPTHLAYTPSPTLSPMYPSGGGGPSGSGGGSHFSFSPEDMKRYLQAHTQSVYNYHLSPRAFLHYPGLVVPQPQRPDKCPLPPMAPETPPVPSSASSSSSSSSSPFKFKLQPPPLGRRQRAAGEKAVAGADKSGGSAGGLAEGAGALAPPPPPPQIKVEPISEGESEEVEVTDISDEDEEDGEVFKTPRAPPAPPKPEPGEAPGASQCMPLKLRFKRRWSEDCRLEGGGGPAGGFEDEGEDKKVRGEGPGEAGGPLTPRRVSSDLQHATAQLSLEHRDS
# Method in brief: as §1
# ETV3L = target: T7, ETV3L (Homo sapiens, UniProt Q6ZN32 1-361)
# T7 sequence: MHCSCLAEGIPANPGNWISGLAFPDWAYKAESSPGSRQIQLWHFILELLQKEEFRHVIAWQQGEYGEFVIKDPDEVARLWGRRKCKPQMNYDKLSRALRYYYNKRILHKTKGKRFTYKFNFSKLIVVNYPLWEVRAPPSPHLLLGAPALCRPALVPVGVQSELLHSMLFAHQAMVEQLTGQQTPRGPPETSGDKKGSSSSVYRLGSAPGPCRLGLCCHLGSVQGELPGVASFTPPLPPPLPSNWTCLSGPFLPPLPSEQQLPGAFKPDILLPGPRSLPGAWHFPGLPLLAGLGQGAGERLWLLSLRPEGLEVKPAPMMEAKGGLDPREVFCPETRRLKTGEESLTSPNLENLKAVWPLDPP
# Method in brief: as §1
# ETS2 = target: T8, ETS2 (Homo sapiens, UniProt P15036 1-469)
# T8 sequence: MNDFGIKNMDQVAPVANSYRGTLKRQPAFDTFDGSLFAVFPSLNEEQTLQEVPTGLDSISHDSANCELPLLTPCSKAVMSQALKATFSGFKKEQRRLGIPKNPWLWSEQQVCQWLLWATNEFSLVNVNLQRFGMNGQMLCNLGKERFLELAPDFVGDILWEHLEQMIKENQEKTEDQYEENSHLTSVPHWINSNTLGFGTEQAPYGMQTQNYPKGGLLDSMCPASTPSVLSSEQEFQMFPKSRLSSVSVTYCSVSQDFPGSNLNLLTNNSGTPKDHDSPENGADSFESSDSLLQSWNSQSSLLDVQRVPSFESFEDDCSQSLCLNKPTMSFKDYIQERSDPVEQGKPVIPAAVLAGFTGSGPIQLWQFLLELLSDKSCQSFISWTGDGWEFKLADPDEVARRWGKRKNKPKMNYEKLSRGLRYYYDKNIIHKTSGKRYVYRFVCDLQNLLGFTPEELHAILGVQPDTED
# Method in brief: as §1
# SPDEF = target: T9, SPDEF (Homo sapiens, UniProt O95238 1-335)
# T9 sequence: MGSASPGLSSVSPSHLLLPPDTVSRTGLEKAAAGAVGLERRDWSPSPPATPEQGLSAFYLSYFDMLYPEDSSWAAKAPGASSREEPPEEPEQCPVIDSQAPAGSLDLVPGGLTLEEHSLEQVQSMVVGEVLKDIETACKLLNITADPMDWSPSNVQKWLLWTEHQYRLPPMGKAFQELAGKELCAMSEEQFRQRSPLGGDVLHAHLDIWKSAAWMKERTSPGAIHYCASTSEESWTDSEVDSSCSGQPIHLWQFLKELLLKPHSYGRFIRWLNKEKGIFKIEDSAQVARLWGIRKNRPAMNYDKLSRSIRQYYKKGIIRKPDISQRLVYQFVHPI
# Method in brief: as §1
# ETV7 = target: T10, ETV7 (Homo sapiens, UniProt Q9Y603 1-341)
# T10 sequence: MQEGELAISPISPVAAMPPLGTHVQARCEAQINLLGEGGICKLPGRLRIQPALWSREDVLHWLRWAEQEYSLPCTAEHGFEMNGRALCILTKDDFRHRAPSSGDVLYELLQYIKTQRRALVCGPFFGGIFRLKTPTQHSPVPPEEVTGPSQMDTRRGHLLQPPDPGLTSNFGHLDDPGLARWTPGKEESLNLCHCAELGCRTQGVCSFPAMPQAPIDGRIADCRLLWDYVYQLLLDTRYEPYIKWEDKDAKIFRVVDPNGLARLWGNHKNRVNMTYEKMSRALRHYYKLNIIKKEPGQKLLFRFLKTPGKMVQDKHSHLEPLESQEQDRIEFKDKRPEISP
# Method in brief: as §1
# ELF5 = target: T11, ELF5 (Homo sapiens, UniProt Q9UKW6-2 1-255)
# T11 sequence: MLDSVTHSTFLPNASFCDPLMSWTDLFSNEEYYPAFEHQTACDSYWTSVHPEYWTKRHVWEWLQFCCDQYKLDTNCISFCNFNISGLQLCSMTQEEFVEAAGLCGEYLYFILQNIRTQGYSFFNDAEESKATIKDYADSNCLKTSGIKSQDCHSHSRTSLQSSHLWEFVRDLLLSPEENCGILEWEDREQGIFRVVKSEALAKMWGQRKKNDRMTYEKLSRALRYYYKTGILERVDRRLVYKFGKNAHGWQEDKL
# Method in brief: as §1
# ETV3 = target: T12, ETV3 (Homo sapiens, UniProt P41162-2 1-143)
# T12 sequence: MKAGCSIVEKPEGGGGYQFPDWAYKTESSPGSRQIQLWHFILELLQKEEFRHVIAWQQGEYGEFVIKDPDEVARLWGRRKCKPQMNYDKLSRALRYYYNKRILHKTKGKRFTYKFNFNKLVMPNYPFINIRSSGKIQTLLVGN
# Method in brief: as §1
# ETV6 = ETV6 (Homo sapiens, UniProt P41212 1-452)
# Method in brief: as §1
# ELF4, sequence (Q99607 whole entry): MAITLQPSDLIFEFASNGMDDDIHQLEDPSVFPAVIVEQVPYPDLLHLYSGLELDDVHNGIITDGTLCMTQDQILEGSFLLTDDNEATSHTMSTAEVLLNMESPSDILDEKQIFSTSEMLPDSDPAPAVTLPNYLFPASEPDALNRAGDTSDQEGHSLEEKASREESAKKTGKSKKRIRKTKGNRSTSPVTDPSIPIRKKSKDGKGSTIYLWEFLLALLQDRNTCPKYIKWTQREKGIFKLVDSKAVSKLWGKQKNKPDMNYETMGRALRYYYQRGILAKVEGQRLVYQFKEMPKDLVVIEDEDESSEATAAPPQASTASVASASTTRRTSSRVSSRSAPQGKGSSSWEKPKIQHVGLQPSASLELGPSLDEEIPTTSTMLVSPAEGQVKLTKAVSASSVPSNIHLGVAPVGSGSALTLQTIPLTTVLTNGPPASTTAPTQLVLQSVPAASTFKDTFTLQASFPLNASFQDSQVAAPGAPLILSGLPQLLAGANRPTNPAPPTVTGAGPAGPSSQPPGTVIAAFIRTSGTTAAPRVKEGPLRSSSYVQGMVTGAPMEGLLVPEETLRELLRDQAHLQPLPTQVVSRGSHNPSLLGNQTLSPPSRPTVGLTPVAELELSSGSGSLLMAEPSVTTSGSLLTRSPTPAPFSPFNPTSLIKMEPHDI
# ETV1, sequence (P50549 whole entry): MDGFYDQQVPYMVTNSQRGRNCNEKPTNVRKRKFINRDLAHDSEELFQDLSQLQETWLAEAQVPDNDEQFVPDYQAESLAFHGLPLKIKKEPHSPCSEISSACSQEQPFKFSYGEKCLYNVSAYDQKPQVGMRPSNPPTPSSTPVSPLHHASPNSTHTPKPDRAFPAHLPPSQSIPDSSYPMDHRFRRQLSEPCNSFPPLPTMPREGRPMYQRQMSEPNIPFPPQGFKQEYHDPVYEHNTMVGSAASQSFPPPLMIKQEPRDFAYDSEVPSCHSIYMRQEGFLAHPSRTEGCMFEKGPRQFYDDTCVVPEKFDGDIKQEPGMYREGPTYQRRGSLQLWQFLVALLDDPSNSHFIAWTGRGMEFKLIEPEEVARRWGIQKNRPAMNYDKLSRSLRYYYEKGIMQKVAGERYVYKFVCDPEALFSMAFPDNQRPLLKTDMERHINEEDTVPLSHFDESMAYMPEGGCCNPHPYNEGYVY
# ETV5, sequence (P41161 whole entry): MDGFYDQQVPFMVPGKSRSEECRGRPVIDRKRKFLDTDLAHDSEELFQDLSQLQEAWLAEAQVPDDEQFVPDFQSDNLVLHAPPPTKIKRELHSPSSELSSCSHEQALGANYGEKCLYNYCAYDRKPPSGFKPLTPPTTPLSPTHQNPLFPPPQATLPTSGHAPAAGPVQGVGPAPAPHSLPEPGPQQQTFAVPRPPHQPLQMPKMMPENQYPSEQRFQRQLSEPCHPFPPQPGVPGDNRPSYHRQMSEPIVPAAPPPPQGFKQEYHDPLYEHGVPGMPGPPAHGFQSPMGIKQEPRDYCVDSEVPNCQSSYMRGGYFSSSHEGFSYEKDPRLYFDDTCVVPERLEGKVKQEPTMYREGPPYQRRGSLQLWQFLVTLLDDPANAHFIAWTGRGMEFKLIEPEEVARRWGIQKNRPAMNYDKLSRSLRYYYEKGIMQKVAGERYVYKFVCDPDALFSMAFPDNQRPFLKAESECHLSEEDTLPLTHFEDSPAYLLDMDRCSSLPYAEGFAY
# ETV6, sequence (P41212 whole entry): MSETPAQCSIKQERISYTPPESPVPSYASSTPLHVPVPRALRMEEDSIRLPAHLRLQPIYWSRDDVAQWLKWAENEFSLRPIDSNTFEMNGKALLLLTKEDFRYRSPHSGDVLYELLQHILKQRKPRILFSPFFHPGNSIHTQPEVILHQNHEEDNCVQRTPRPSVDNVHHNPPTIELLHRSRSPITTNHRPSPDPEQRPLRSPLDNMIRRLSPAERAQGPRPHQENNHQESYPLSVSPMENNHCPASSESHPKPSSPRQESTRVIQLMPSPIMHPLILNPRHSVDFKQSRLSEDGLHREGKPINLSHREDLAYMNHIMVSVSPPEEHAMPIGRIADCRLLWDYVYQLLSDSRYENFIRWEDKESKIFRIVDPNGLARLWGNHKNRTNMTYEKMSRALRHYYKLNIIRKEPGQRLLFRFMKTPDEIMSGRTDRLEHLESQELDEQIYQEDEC
Sequence,binding signal (FEV),binding signal (ETV5),binding signal (SPIC),binding signal (ELF4),binding signal (ELK4),binding signal (ETV2),binding signal (ELF3),binding signal (ETV1),binding signal (ERF),binding signal (ETV3L),binding signal (ETS2),binding signal (SPDEF),binding signal (ETV7),binding signal (ELF5),binding signal (ETV3),binding signal (ETV6)
CCCCAC,"1.29 fold enrichment (6-mer frequency, TF over GST control)","1.18 fold enrichment (6-mer frequency, TF over GST control)","1.33 fold enrichment (6-mer frequency, TF over GST control)","1.28 fold enrichment (6-mer frequency, TF over GST control)","1.36 fold enrichment (6-mer frequency, TF over GST control)","1.2 fold enrichment (6-mer frequency, TF over GST control)","1.25 fold enrichment (6-mer frequency, TF over GST control)","1.11 fold enrichment (6-mer frequency, TF over GST control)","1.14 fold enrichment (6-mer frequency, TF over GST control)","1.28 fold enrichment (6-mer frequency, TF over GST control)","1.22 fold enrichment (6-mer frequency, TF over GST control)","1.2 fold enrichment (6-mer frequency, TF over GST control)","1.11 fold enrichment (6-mer frequency, TF over GST control)","1.19 fold enrichment (6-mer frequency, TF over GST control)","1.2 fold enrichment (6-mer frequency, TF over GST control)","1.1 fold enrichment (6-mer frequency, TF over GST control)"
AGCGAC,"1.19 fold enrichment (6-mer frequency, TF over GST control)","1.13 fold enrichment (6-mer frequency, TF over GST control)","1.19 fold enrichment (6-mer frequency, TF over GST control)","1.19 fold enrichment (6-mer frequency, TF over GST control)","1.25 fold enrichment (6-mer frequency, TF over GST control)","1.22 fold enrichment (6-mer frequency, TF over GST control)","1.01 fold enrichment (6-mer frequency, TF over GST control)","1.12 fold enrichment (6-mer frequency, TF over GST control)","1.32 fold enrichment (6-mer frequency, TF over GST control)","1.13 fold enrichment (6-mer frequency, TF over GST control)","1.15 fold enrichment (6-mer frequency, TF over GST control)","1.01 fold enrichment (6-mer frequency, TF over GST control)","1.22 fold enrichment (6-mer frequency, TF over GST control)","1.2 fold enrichment (6-mer frequency, TF over GST control)","1.14 fold enrichment (6-mer frequency, TF over GST control)","1.17 fold enrichment (6-mer frequency, TF over GST control)"

# Source: article PMC7862700, “An all-to-all approach to the identification of sequence-specific readers for epigenetic DNA modifications on cytosine”
